The record followed here is PubChem BioAssay (Tox21).

Structures are written as SMILES. Values joined by “and” are separate entries in the source; they are usually repeats but may differ in a detail not shown here. Equal entries are not always repeated. Records with an inconclusive call do not appear. More than one record can exist for a structure, and the calls need not agree. Active and inactive are the calls of the source. Unless noted, calls follow the shape of the full dose curve.

Experiment [1] is described as follows: Nuclear factor erythroid 2-related factor 2/antioxidant responsive element (Nrf2/ARE) small molecule agonists: qHTS cell viability counter screen in human keratinocytes (AID 1919968; active = well fitted curve in the direction sought with a large enough effect in the repeat runs; an effect the other way counts as inactive or inconclusive; also: nearly all actives have a fitted effect of over 55% in size). The procedure, abridged:
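In human HaCaT keratinocytes stably expressing an ARE-driven luciferase, compound exposure lasted 23 h at 37 C under 5% CO2. Viable cells are quantified with a protease-based fluorogenic reagent (CellTiter-Fluor) read 1 h after addition.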
On the technique in general: qHTS replaces the single test concentration by a dilution series.

A short description of experiment [2]: Nuclear factor erythroid 2-related factor 2/antioxidant responsive element (Nrf2/ARE) small molecule agonists: luciferase reporter gene qHTS assay in human keratinocytes (AID 1919969). Also: nearly all actives have a fitted effect of over 35% in size. Also: potency is read from the fitted curve at half-maximal effect. In general terms: In a reporter assay the amount or activity of a reporter protein is the signal.
In experiment [3] the target is KiSS-1 receptor (Homo sapiens) (UniProt Q969F8). As to the kind of experiment: Human kisspeptin (KISS1R) small molecule agonists, calcium flux assay in KISS1R-HEK293 cells (AID 1920064; active = well fitted curve in the direction sought with a large enough effect in the repeat runs; an effect the other way counts as inactive or inconclusive). The method, boiled down:
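Concentration-response testing used 15 concentrations in triplicate on human KISS1R-expressing HEK293 cells. Calcium-dependent fluorescence (Ex/Em 480/540) was followed kinetically for 3 min after compound transfer.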
(In general: Calcium assays in cells follow changes in intracellular calcium, usually with a dye or a luminescent sensor.)

The nature of experiment [4]: G protein-coupled receptor (GPCR) small molecule agonists, calcium flux assay: HEK293 wild type cell line counter screen (AID 1920065). The method, boiled down:
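Fluorescence intensity signals activation. After overnight (18 h) culture and a 1 h calcium dye load at 37 C, compounds are added by pin tool and the plate read at 480/540 nm for 3 min in 1 s steps.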

Experiment [5] can be described thus: p53 small molecule agonists, cell-based qHTS assay with human liver microsomes (AID 1963577). The method, boiled down: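 Compounds act here after metabolic activation: human liver microsomes and NADPH, both at 0.5 mg/mL final, were co-added to p53RE-bla cells. Incubation ran 16 h at 37 C, followed by LiveBLAzer detection.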
A short description of experiment [6]: p53 small molecule agonists, cell-based qHTS assay with rat liver microsomes (AID 1963578). The procedure, abridged:
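Read-out is beta-lactamase reporter fluorescence (LiveBLAzer, 2 h, room temperature, dark) in p53RE-bla cells treated 16 h at 37 C with compound, rat liver microsomes and NADPH, both 0.5 mg/mL final.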

Experiment [7] in a line: p53 small molecule agonists, cell-based qHTS assay with human liver microsomes: qHTS cell viability counter screen (AID 1963579). Also: nearly all actives have a fitted effect of over 45% in size. The method, boiled down:
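Cells carrying the p53 response-element beta-lactamase reporter are treated for 16 h at 37 C with test compounds in the presence of human liver microsomes and NADPH (both 0.5 mg/mL final); ATP-based CellTiter-Glo luminescence then reports viability.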

Experiment [8] is described as follows: p53 small molecule agonists, cell-based qHTS assay with rat liver microsomes: qHTS cell viability counter screen (AID 1963580). Also: nearly all actives have a fitted effect of over 45% in size. The procedure, abridged: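 Cytotoxicity counter screen: intracellular ATP read by CellTiter-Glo luminescence in the p53 reporter wells. HCT-116 p53RE-bla cells were treated for 16 h at 37 C alongside rat liver microsomes and NADPH, each 0.5 mg/mL final.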

Experiment [9] is described as follows: p53 small molecule agonists, cell-based qHTS assay: qHTS cell viability counter screen (AID 1963581). Also: nearly all actives have a fitted effect of over 45% in size. The method, boiled down: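 Luminescence from CellTiter-Glo, reflecting ATP content, serves as the cytotoxicity measure; it is taken after the 2 h reporter substrate step in HCT-116 p53RE-bla cells dosed for 16 h at 37 C.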
A short description of experiment [10]: p53 small molecule agonists, cell-based qHTS assay (AID 1963582; active = well fitted activation curve with a large enough effect in the signal ratio in the repeat runs, not every such curve was filed as active; the % refers to the signal ratio). The procedure, abridged:
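After plating, p53RE-bla cells sat 5 h in the incubator; compounds or DMSO vehicle were pinned in; a 16 h incubation at 37 C followed; FRET substrate was added and, 2 h later at RT, fluorescence was measured.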

Experiment [11] concerns the target 5-hydroxytryptamine receptor 2A (Homo sapiens) (UniProt P28223). As to the kind of experiment: 5-hydroxytryptamine receptor 2A (HTR2A) small molecule antagonists, cell-based qHTS assay (AID 1963586). Also: nearly all actives have a fitted effect of over 45% in size. The method, boiled down: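 CHO cells stably expressing human HTR2A were plated for 18 h at 37 C, then loaded with calcium dye for 1 h. Compounds were preincubated 5 min at room temperature before DOI (4 nM solution) was added. Kinetic fluorescence was read for 3 min.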

Experiment [12] has the same target. The experiment is described as follows: 5-hydroxytryptamine receptor 2A (HTR2A) small molecule agonists, cell-based qHTS assay (AID 1963587). Also: nearly all actives have a fitted effect of over 30% in size. The method, boiled down:
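Kinetic calcium-flux fluorescence (2 min, 1 sec intervals) after compound addition in agonist mode. HTR2A-CHO cells were cultured 18 h, then dye-loaded 1 h at 37 C.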

Experiment [13] has as its target Muscarinic acetylcholine receptor M1 (Homo sapiens) (UniProt P11229). As to the kind of experiment: Cholinergic receptor muscarinic 1 (CHRM1) small molecule antagonists, cell-based qHTS assay (AID 1963588). Also: nearly all actives have a fitted effect of over 40% in size. The method, boiled down:
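Compounds were tested at 15 concentrations in three independent runs. Dye-loaded CHRM1-CHO cells were exposed 5 min at room temperature before stimulation by acetylcholine added at 50nM. Intracellular calcium was read kinetically on FDSS for 3 min.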

Experiment [14] has the same target. As to the kind of experiment: Cholinergic receptor muscarinic 1 (CHRM1) small molecule agonists, cell-based qHTS assay (AID 1963589). Also: nearly all actives have a fitted effect of over 35% in size. The procedure, abridged:
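Fluorescent calcium dye reports M1 activation in stably transfected CHO cells. Compounds, 15 concentrations, added after 1 h dye loading at 37 C; kinetic reading at 1 sec intervals.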

Experiment [15] is described as follows: cAMP Responsive Elements (CRE) small molecule agonists, cell-based qHTS assay (AID 1963590). The method, boiled down: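 Compound exposure lasted 3 h at 37 C/5% CO2 in CRE-bla HEK 293T cells grown in assay medium with 10% dialyzed FBS and 25 mM HEPES. Reporter signal came from LiveBLAzer B/G FRET substrate, 2 h, room temperature.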
Experiment [16] in a line: cAMP Responsive Elements (CRE) small molecule antagonists, cell-based qHTS assay (AID 1963591; active = well fitted inhibition curve with a large enough effect in the signal ratio in the repeat runs, not every such curve was filed as active; the % refers to the signal ratio). The method, boiled down:
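Stimulation used NKH477 at a final 0.25 uM for 3 h in compound-treated CRE-bla HEK293T cells, seeded 18 h beforehand. Reporter activity was measured with LiveBLAzer B/G FRET substrate after 2 h at room temperature.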

The target in experiment [17] is Beta-2 adrenergic receptor (Homo sapiens) (UniProt P07550). As to the kind of experiment: Adrenergic beta2 receptor (ADRB2) small molecule antagonists, cell-based qHTS assay (AID 1963592). Also: series mostly up to about 92 µM; nearly all actives have a fitted effect of over 50% in size. The procedure, abridged: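 Assay format: CHO-ADRB2 cells, 18-20hr seeding at 37C/5% CO2, then compound plus 1nM isoproterenol agonist mix for 0.5hr RT. Homogeneous time-resolved fluorescence cAMP detection after 1hr, expressed as 665/615 nm ratio.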
Beta-2 adrenergic receptor (Homo sapiens), sequence (P07550 whole entry, looked up): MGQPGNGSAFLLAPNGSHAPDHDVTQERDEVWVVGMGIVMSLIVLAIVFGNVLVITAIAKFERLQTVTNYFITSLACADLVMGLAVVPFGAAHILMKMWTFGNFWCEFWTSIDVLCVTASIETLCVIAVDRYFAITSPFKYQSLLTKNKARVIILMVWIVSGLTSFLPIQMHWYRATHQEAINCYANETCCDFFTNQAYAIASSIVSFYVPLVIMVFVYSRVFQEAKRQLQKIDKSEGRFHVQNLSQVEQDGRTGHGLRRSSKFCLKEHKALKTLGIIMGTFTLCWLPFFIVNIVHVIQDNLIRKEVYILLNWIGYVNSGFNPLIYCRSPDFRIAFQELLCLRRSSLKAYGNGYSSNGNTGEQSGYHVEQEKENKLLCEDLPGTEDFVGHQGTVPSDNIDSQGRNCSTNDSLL

For experiment [18], the target named is D(2) dopamine receptor (Homo sapiens) (UniProt P14416). As to the kind of experiment: Dopamine D2 receptor (DRD2) small molecule agonists, cell-based qHTS assay (AID 1963594). Also: nearly all actives have a fitted effect of over 35% in size. The method, boiled down: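 cAMP accumulation in DRD2-HEK293 cells measured by HTRF after 1 h detection; compounds added 10 min before NKH477 (200nM […]) forskolin-analogue stimulation, 30 min at room temperature, with Ro20-1724 present at 0.1 mM final.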
D(2) dopamine receptor (Homo sapiens), sequence (P14416 whole entry, looked up): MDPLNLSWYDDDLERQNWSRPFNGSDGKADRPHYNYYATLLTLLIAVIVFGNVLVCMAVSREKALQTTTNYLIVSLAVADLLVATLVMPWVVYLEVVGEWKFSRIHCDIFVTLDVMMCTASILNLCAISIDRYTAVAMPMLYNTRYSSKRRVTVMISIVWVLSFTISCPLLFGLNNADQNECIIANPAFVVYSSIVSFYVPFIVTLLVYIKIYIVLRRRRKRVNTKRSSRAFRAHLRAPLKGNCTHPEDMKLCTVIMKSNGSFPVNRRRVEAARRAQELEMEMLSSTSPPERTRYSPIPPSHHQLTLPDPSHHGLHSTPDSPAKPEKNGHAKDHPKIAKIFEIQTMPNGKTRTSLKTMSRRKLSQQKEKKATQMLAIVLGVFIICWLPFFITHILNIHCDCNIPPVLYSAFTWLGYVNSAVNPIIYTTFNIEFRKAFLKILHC

Experiment [19] shares this target. As to the kind of experiment: Dopamine D2 receptor (DRD2) small molecule antagonists, cell-based qHTS assay (AID 1963595; active = well fitted inhibition curve with a large enough effect in the signal ratio in the repeat runs, with a control signal flat; the % refers to the signal ratio). The procedure, abridged: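 Human DRD2 antagonist qHTS measuring cAMP by HTRF. The cells are exposed to compound for 10 min, then to NKH477 (200 nM) and quinpirole (12 nM) for 30 min at RT, with Ro20-1724 (0.1 mM) present throughout.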
The target in experiment [20] is Beta-2 adrenergic receptor (Homo sapiens) (UniProt P07550). As to the kind of experiment: Adrenergic beta2 receptor (ADRB2) small molecule agonists, cell-based qHTS assay (AID 1963593).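 Also: CHO cells stably overexpressing human ADRB2.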 The method, boiled down: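 CHO cells stably over-expressing ADRB2 were plated overnight at 37C, then dosed with compounds plus a stimulation mix containing 100uM IBMX and 25uM Ro-20-1724 for 0.5hr at room temperature. cAMP was measured by HTRF competition, 1hr.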

KiSS-1 receptor (Homo sapiens), sequence (Q969F8 whole entry, looked up): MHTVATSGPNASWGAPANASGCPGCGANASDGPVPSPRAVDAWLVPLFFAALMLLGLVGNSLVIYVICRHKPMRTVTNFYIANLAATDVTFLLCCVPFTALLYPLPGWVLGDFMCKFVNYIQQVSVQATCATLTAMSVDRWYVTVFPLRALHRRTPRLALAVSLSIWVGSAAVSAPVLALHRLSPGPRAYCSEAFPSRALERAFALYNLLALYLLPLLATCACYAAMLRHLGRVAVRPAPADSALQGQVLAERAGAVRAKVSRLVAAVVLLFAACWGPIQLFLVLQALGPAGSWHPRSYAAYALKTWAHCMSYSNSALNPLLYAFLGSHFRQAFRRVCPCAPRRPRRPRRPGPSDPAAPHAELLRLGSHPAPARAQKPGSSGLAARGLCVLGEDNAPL
5-hydroxytryptamine receptor 2A (Homo sapiens), sequence (P28223 whole entry, looked up): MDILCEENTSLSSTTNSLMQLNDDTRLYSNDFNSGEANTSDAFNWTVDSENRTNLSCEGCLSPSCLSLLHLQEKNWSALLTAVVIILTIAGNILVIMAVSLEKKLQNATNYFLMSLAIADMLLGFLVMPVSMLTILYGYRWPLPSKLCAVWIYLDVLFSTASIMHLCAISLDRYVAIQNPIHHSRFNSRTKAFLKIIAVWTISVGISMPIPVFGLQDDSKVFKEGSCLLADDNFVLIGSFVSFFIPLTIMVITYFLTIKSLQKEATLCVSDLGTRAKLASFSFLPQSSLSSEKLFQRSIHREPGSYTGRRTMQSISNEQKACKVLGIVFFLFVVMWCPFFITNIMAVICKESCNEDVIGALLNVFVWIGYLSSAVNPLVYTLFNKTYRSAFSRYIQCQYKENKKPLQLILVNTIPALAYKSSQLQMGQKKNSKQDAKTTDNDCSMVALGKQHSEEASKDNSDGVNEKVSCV
Muscarinic acetylcholine receptor M1 (Homo sapiens), sequence (P11229 whole entry, looked up): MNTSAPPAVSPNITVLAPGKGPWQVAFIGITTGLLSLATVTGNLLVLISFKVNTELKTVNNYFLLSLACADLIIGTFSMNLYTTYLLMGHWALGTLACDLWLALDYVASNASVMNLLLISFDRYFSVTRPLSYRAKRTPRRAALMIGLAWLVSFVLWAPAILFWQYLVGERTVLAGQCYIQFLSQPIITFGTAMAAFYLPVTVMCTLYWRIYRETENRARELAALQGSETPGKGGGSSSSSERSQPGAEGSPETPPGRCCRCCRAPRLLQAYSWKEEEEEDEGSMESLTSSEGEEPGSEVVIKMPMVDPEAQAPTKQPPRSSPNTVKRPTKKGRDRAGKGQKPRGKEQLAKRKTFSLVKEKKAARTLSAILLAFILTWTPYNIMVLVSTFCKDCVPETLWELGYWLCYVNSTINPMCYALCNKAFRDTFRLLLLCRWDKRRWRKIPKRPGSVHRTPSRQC

Consider `COc1cc2c(Nc3ccc(Br)cc3F)ncnc2cc1OCC1CCN(C)CC1`, for which the Potency entry in experiment [1], in experiment [2], in experiment [3], in experiment [4], in [5] and in experiment [6] was “inactive” in each case. Also, the Potency entry in experiment [7], in experiment [8], in experiment [9], in experiment [10], in experiment [11] and in [12] was “inactive” throughout. Further, the Potency entry in [13], in [14], in experiment [15], in experiment [16], in experiment [17] and in experiment [18] was “inactive” each time. In experiment [19], the Potency result is “inactive”.
With `CC(C)C(=O)O`, the Potency result in [1], in experiment [2], in experiment [3], in experiment [4], in experiment [5] and in experiment [6] was “inactive” throughout. For the same compound, the Potency result in [7], in [8], in experiment [9], in [10], in experiment [11] and in experiment [12] was “inactive” in each case. In addition, the Potency result in experiment [13], in experiment [14], in experiment [15], in experiment [16], in [20] and in experiment [18] was “inactive” in each case. Also, in experiment [19], the Potency result was “inactive”.
As for `[K+]`, the Potency entry in experiment [1], in [2], in experiment [3], in [4], in experiment [5] and in experiment [6] was “inactive” throughout. For the same compound, the Potency result in [7], in experiment [8], in experiment [9], in experiment [10], in [11] and in experiment [12] was “inactive” throughout. Moreover, the Potency result in [13], in [14], in experiment [16], in experiment [17], in [20] and in [18] was “inactive” each time. In addition, the Potency entry in experiment [19] was “inactive”.
Turning to `Cn1cnc([N+](=O)[O-])c1Sc1ncnc2nc[nH]c12`, the Potency result in experiment [1], in [3], in experiment [4], in [5], in [6] and in [7] was “inactive” in each case. Further, the Potency entry in experiment [8], in experiment [9], in experiment [15], in [16] and in experiment [19] was “inactive” throughout. Besides, the Potency in experiment [2] was 27.1 µM (active) and inactive.
For the compound `C=CCCCCCCCC`, the Potency result in experiment [1], in [2], in [3], in [4], in [5] and in [7] was “inactive” throughout. Also, the Potency entry in experiment [8], in experiment [9], in [10], in experiment [11], in [12] and in experiment [13] was “inactive” in each case. For the same compound, the Potency entry in [14], in experiment [15], in experiment [16], in [20] and in experiment [18] was “inactive” in each case.
For `Cc1ncc(CO)c(CN)c1O`, the Potency result in experiment [1], in [2], in experiment [3], in experiment [4], in [5] and in experiment [6] was “inactive” in each case. The Potency result in [7], in experiment [9], in experiment [10], in experiment [11], in experiment [12] and in experiment [13] was “inactive” each time. Moreover, the Potency result in experiment [14], in experiment [15], in experiment [16], in [17], in experiment [18] and in [19] was “inactive” in each case.
On to `CCCCCCCO`, for which the Potency result in [1], in [3], in experiment [4], in experiment [7], in experiment [8] and in [9] was “inactive” each time. Besides, the Potency result in experiment [11], in experiment [12], in experiment [13], in experiment [14], in experiment [15] and in [16] was “inactive” each time. In addition, the Potency entry in experiment [17], in experiment [20] and in [18] was “inactive” throughout. In experiment [2], the Potency entry was “inactive and 61.1 µM (active)”.
